Data as given in PubChem BioAssay.
The source made the active and inactive calls.

Columns and labels:
[1] = tested on: Plasmodium falciparum Sir2 (PF13_0152, Sir2A); assay: Plasmodium falciparum Sir2A binding compounds – biochemical, small-molecule microarray, 635 nm fluorescence, primary screen (AID 1098); conditions: fluorescence 635 nm, higher = more signal;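 note: score merges spot fluorescence intensity with its signal-to-noise ratio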
[2] = probe aDKK1 binding to arrayed compounds – biochemical, biotinylated probe, 635/667 nm fluorescence, primary screen (AID 1099); conditions: small-molecule microarray, higher = more signal;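 note: score merges 667nm spot fluorescence with signal to noise across triplicate slides; reference of the scale not given here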
[3] = probe aCHRDL2 binding to arrayed compounds – biochemical, biotinylated probe, 635/667 nm fluorescence, primary screen (AID 1100); conditions: small-molecule microarray, higher = more signal
[4] = change in splice reporter luminescence, either direction, cell-based, HEK293, spliceosome inhibition project, primary screen (AID 1101); conditions: HEK293 splicing luciferase reporter, 24 h, higher = more signal, called active from +8 up or from −8 down;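 note: HEK293 cells carrying a splicing-competent luciferase reporter gene; test concentration not given here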
[5] = molecular target: Fibroblast growth factor 10 (Homo sapiens) (UniProt O15520); assay: compounds binding fibroblast growth factor 10 – biochemical, small-molecule microarray, 635 nm fluorescence, primary screen (AID 1102); conditions: FGF10 binding, fluorescence 635 nm, higher = more signal
Sequence of Fibroblast growth factor 10 (Homo sapiens) (O15520 whole entry, looked up): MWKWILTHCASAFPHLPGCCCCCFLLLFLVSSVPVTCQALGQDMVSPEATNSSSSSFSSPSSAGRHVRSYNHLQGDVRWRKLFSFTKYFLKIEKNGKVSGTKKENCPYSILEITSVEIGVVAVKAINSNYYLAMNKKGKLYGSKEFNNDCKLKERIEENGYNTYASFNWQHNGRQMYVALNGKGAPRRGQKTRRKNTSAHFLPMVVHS

[6] = tested on: glycogen synthase kinase-3 (GSK3A per assay name; protocol says GSK3B); assay: compounds binding glycogen synthase kinase-3 – biochemical, small-molecule microarray, 635 nm fluorescence, GSK3A, primary screen (AID 1103); conditions: fluorescence 635 nm, higher = more signal; note: the record names both GSK3A and GSK3B
[7] = molecular target: Epidermal growth factor receptor (Homo sapiens) (UniProt P00533); assay: compounds binding epidermal growth factor receptor – biochemical, small-molecule microarray, 635 nm fluorescence, primary screen (AID 1104); conditions: EGFR binding, higher = more signal;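 note: score merges 667 nm emission intensity with spot signal to noise over triplicate slides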
Sequence of Epidermal growth factor receptor (Homo sapiens) (P00533 whole entry, looked up): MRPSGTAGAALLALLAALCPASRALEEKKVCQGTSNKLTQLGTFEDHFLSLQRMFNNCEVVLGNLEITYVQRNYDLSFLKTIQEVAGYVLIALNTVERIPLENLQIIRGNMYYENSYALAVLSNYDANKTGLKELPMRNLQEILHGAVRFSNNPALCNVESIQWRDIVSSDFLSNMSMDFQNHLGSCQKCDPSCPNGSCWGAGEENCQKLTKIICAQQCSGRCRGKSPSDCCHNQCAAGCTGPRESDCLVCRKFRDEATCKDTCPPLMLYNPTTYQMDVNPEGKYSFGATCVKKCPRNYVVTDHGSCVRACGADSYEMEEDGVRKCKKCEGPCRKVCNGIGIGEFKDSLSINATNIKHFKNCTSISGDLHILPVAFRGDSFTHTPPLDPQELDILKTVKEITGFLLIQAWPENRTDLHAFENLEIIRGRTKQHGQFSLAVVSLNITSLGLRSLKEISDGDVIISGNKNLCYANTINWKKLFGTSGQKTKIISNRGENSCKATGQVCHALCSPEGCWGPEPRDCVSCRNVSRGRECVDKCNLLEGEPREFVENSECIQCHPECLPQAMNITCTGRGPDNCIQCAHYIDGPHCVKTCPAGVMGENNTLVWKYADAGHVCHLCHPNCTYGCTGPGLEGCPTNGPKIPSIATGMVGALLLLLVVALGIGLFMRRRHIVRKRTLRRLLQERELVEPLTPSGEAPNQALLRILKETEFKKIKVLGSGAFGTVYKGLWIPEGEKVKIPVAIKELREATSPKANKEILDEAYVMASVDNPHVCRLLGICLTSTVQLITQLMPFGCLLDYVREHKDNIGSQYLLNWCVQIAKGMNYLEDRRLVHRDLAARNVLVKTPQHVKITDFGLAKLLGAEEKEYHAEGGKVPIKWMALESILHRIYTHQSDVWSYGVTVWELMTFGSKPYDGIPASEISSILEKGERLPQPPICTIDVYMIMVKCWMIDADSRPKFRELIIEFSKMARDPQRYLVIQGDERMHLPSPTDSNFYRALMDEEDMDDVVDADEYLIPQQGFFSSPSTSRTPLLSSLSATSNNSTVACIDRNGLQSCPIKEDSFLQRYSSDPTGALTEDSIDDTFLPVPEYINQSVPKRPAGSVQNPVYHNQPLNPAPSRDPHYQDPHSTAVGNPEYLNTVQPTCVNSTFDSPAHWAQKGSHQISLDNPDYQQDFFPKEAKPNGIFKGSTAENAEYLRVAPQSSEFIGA

[8] = molecular target: Follistatin-related protein 3 (Homo sapiens) (UniProt O95633); assay: compounds binding follistatin-related protein 3 – biochemical, small-molecule microarray, 635 nm fluorescence, primary screen (AID 1105); conditions: FSTL3 binding, higher = more signal;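 note: score merges emission near 667 nm and signal to noise per printed spot across three slides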
Sequence of Follistatin-related protein 3 (Homo sapiens) (O95633 whole entry, looked up): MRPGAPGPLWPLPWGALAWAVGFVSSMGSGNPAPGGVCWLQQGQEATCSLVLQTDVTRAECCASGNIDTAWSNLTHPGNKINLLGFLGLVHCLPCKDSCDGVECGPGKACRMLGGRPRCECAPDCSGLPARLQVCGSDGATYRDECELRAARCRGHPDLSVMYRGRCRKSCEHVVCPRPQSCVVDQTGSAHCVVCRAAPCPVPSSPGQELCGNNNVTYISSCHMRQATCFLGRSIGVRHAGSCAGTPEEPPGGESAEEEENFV

[9] = molecular target: Dickkopf-related protein 1 (Homo sapiens) (UniProt O94907); assay: small molecules binding DKK1 protein – biochemical, small-molecule microarray, 635 nm fluorescence scan, primary screen (AID 1106); conditions: higher = more signal;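 note: score merges emission near 667 nm with signal to noise over three replicate slides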
Sequence of Dickkopf-related protein 1 (Homo sapiens) (O94907 whole entry, looked up): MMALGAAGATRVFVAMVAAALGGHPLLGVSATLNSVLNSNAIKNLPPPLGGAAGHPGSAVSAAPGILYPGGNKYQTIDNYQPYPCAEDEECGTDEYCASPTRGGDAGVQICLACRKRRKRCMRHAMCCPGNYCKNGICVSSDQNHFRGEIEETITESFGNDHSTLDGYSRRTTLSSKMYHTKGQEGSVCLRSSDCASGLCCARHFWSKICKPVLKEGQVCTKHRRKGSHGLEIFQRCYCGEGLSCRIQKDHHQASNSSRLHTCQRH

[10] = tested on: Inhibin beta A chain (activin A); assay: small molecules binding activin A – biochemical, small-molecule microarray, 635 nm fluorescence scan, primary screen (AID 1107); conditions: INHBA, higher = more signal;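 note: mouse activin A protein probed at 4.33 µg/mL on printed slides; score merges bound-protein fluorescence near 667 nm with spot signal-to-noise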

SMILES	composite z-score [1]	composite z-score [2]	composite z-score [3]	z-score [4]	composite z-score [5]	composite z-score [6]	composite z-score [7]	composite z-score [8]	composite z-score [9]	composite z-score [10]
CC(C)NC(=O)[C@@]1(Cc2ccccc2I)c2ccccc2C(=O)N(Cc2ccccc2Cl)[C@H]1c1ccc(CO)cc1	0.972	0.13	0.156	-0.833 (inactive)	1.1	1.16	0.355	0.575	0.533	0.529
C=CCNC(=O)[C@H]1[C@@H]2C(=O)O[C@@H](c3ccccc3)[C@@H](c3ccccc3)N2[C@@H](c2ccc(O)cc2)[C@]12C(=O)Nc1ccc(C#CCCO)cc12	0.526	0.0418	0.198	0.0704 (inactive)	-0.818	-0.572	-0.326	-0.561	0.0898	0.629
[N-]=[N+]=Nc1ccccc1C[C@]1(C(=O)NCc2ccccc2)N=C(c2ccc(OCCCO)cc2)O[C@H]1c1ccccc1N=[N+]=[N-]	1.04	0.236	0.778	0.716 (inactive)	1.31	0.34	0.291	0.646	-0.245	1.11
COc1ccc(C(O)C2C=CC3C(=O)N(C)C(=O)C3N2NC(=O)OC(C)(C)C)c2ccccc12 (stereo not given)	1.47	0.578	1.01	1.41 (inactive)	1.16	1.27	0.138	1.32	-0.557	0.441
CCOC(=O)C[C@H]1[C@H](OC(=O)c2ccc(-c3ccccc3)cc2)[C@@H](NC(=O)c2ccccc2)c2cc(OCCCO)ccc2N1C(=O)c1ccc2ccccc2n1	-0.0092	0.32	0.339	0.00513 (inactive)	0.47	0.538	-0.0158	0.309	0.234	-0.466
O=C1C2C=CC(C(O)c3ccc(F)cc3)N(Nc3ccc([N+](=O)[O-])cc3)C2C(=O)N1c1ccccc1 (stereo not given)	1.38	0.343	0.839	0.516 (inactive)	0.638	1.07	-0.125	0.558	-0.272	0.556
COc1cc2c(cc1O)C(c1cccs1)N(Cc1ccc([N+](=O)[O-])o1)CC2 (stereo not given)	1.15	0.728	0.27	-0.505 (inactive)	0.876	0.0693	-0.033	-0.0839	-0.466	-0.131
CC(c1ccccc1)C(O)C1C=CC2C(=O)N(C)C(=O)C2N1NC(=O)OC(C)(C)C (stereo not given)	1.16	0.354	0.488	1.18 (inactive)	1.02	1.28	0.469	0.907	0.237	0.633
O[C@@H](Cc1ccccc1)[C@@H](/C=C/C1CC1)NCc1cccc(Cl)c1	1.2	0.081	1.31	-0.944 (inactive)	-1.46	-0.638	-1.14	-0.78	-1.61	0.157
C#CCOc1ccc(C[C@@H](C(=O)OC)N(CC#C)[C@@H](/C=C/C2CC2)[C@H](O)Cc2ccccc2)cc1	-0.103	-0.285	0.846	0.0683 (inactive)	-0.327	-0.829	-0.92	-0.806	-0.429	0.899
COCCOC(=O)N1C(=O)[C@@]2(c3cc(C#CC4(O)CCCCCC4)ccc31)[C@H](C(=O)Nc1nc3ccccc3s1)[C@H]1C(=O)O[C@H](c3ccccc3)[C@H](c3ccccc3)N1[C@@H]2c1ccccc1OCCO	1.07	0.199	0.365	-0.616 (inactive)	1.3	1.29	0.38	1.05	0.287	-0.0079
CCCCN1CC=CC23O[C@@H]4/C=C\CCCOC(=O)C4[C@H]2C(=O)N(CCCO)[C@@H]3C1=O (stereo not given in full)	0.992	-0.222	0.421	0.187 (inactive)	-1.11	-0.224	-0.992	-0.946	-0.984	-0.27
COc1ccccc1CN1C(=O)c2ccccc2[C@@H](C(=O)NCc2ccccc2)[C@@H]1c1ccc(CO)cc1	1.48	-0.262	0.617	-0.263 (inactive)	-0.144	0.883	-0.154	-0.113	-0.258	-0.134
O=C1O[C@@H](c2ccccc2)[C@@H](c2ccccc2)N2[C@@H](c3ccccc3OCCO)[C@]3(C(=O)Nc4ccccc43)[C@@H](C(=O)O)[C@H]12	1.61	-0.124	0.148	-1.71 (inactive)	0.798	-0.269	-0.447	0.0073	-0.499	-0.143
O=C1O[C@H](c2ccccc2)[C@H](c2ccccc2)N2[C@H]1[C@@H](C(=O)NC[C@H](O)c1ccccc1)[C@]1(C(=O)Nc3ccc(C#CC4=CCCCC4)cc31)[C@H]2c1ccccc1OCCO	0.312	0.697	0.722	-1.74 (inactive)	0.439	1.13	0.208	0.627	0.359	1.06
C=CCNC(=O)[C@@H]1[C@H]2C(=O)O[C@H](c3ccccc3)[C@H](c3ccccc3)N2[C@H](c2ccc(OCCO)cc2)[C@@]12C(=O)N(C(=O)OCCOC)c1ccc(C#CCC(C(=O)OC)C(=O)OC)cc12	1.32	0.951	0.328	1.01 (inactive)	1.07	1.28	0.719	1.1	1.29	-0.0578
CN1C(=O)C2C=CC(C(O)c3ccc(F)cc3)N(N(c3ccccc3)c3ccccc3)C2C1=O (stereo not given)	1.46	0.303	1.03	1.9 (inactive)	0.103	0.0581	-0.329	0.549	-0.742	0.984
COc1ccc(C(O)C2C=CC3C(=O)N(C)C(=O)C3N2N(c2ccccc2)c2ccccc2)c2ccccc12 (stereo not given)	1.42	0.464	1.04	1.04 (inactive)	0.784	-0.16	0.23	1.19	0.569	1.13
CCOC(=O)C[C@H]1[C@H](OC(=O)c2ccc(C(=O)c3ccccc3)cc2)[C@@H](NC(=O)Cc2ccc(OC)cc2)c2cc(OCCCO)ccc2N1C(=O)c1ccc2ccccc2n1	0.31	0.05	0.161	0.409 (inactive)	0.526	0.392	0.208	0.811	0.0905	0.468
O=C1O[C@@H](c2ccccc2)[C@@H](c2ccccc2)N2[C@@H](c3ccccc3OCCO)[C@]3(C(=O)Nc4ccc(C#CC5(O)CCCCCC5)cc43)[C@@H](C(=O)N3CCN(c4ncccn4)CC3)[C@H]12	0.448	-0.125	0.304	-0.562 (inactive)	0.878	1.06	0.301	0.463	0.439	-0.431
COCCOC(=O)N1C(=O)[C@@]2(c3ccccc31)[C@H](c1ccc(OCCO)cc1)N1[C@H](c3ccccc3)[C@H](c3ccccc3)OC(=O)[C@H]1[C@@H]2C(=O)N1CCc2cc(OC)c(OC)cc2C1	1.53	0.305	0.232	-1.02 (inactive)	1.29	1.3	0.738	1.42	0.476	0.355
